About 83,000 compounds went through this panel and 20% of them were active in at least one assay; those are over-represented in the sample as a whole.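 Results are percent growth after 48 hours of single-concentration exposure. 100 means growth as in untreated cells, lower positive values show inhibition; negative values down to -100 show cell death.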 A number with no mark means an inactive call. The source made the active and inactive calls. Rule for the calls: active = growth percent below 10; inactive = the rest.
Tests used:
Experiment in all cases: NCI-60 one-dose screen, 48 h (100 = growth as untreated, 0 = no growth, -100 = all killed)
Details in all cases: 10 µM unless noted
T-47D breast = tested on: T-47D breast
BT-549 breast = tested on: BT-549 breast
MDA-MB-435 melanoma = tested on: MDA-MB-435 melanoma
SW-620 colon = tested on: SW-620 colon
MCF7 breast = tested on: MCF7 breast
HCT-116 colon = tested on: HCT-116 colon
HCC-2998 colon = tested on: HCC-2998 colon
KM12 colon = tested on: KM12 colon

Compound | growth (T-47D breast) | growth (BT-549 breast) | growth (MDA-MB-435 melanoma) | growth (SW-620 colon) | growth (MCF7 breast) | growth (HCT-116 colon) | growth (HCC-2998 colon) | growth (KM12 colon)
CC(C)N1CC(=O)N2CSCC2C1=O (stereo not given) | 108% | 110% | 105% | 102% | 98.7% | 112% | 102% | 98%
COc1cc(C(=O)NC(=S)NCc2ccncc2)cc(OC)c1OC | 83.2% | 102% | 104% | 110% | 98.3% | 97.3% | 115% | 98%
CCOC(=O)c1ccc(NC(C)=O)o1 | 93.5% | 104% | 103% | 78.7% | 96.9% | 101% | 115% | 102%
O=[N+]([O-])c1ccc(-c2nc(N(CCO)CCO)c3ccccc3n2)o1 | 8.21% (active) | -88.5% (active) | -85.5% (active) | -8.14% (active) | 0.425% (active) | -7.95% (active) | -93.2% (active) | -29.1% (active)
CCCOCc1cn[nH]n1 | 105% | 109% | 105% | 109% | 103% | 107% | 104% | 106%
CCCC(OC(C)=O)c1ccc2c(c1)OCO2 (stereo not given) | 100% | 110% | 106% | 109% | 95.8% | 108% | 98% | 106%
N#C/C(=C\NC(=S)N=Nc1c(O)[nH]c2ccccc12)c1nc2ccccc2s1 | 71.6% | 101% | 108% | 93% | 76% | 92.3% | 113% | 102%
CC(=O)c1cc(O)ccc1O | 108% | 90.9% | 108% | 114% | 101% | 103% | 98.9% | 116%
Cc1ccc(C)c(CN(C)C)c1O | 120% | 99.2% | 109% | 97.1% | 102% | 112% | 102% | 97.4%
C1=NCCc2ccccc21 | 86% | 106% | 111% | 98.5% | 90.3% | 89.7% | 112% | 110%
C=CCOc1ccc(Cl)cc1Cl | 103% | 101% | 102% | 107% | 105% | 104% | 114% | 109%
C#CCSc1nnnn1-c1ccccc1 | 39.6% | 76.8% | 85.3% | 53.2% | 69.3% | 71.6% | 104% | 77.6%
CCCCN(C=S)CCCC | 81% | 97.4% | 105% | 96.4% | 87.6% | 98.9% | 102% | 102%
Cc1cccc(C)c1NC(=S)/N=C\c1c(O)[nH]c(=O)[nH]c1=O | 104% | 93.9% | 107% | 105% | 93.6% | 106% | 102% | 103%
CCNC(=O)OCCc1c2ccccc2nc2ccccc12 | 109% | 111% | 118% | 101% | 89.6% | 94.1% | 110% | 114%
O=C(CCCl)OCCOc1ccccc1 | 96% | 116% | 110% | 107% | 92.1% | 118% | 108% | 102%
Cc1[nH]c(=S)[nH]c(=O)c1C | 115% | 99.7% | 105% | 109% | 101% | 110% | 103% | 108%
CN(C)CCOC(=O)Nc1ccc(Cc2ccc(NC(=O)OCCN(C)C)cc2)cc1 | 105% [100 µM] | 68.3% [100 µM] | 76.4% [100 µM] | 85.8% [100 µM] | 44.9% [100 µM] | 36.5% [100 µM] | 46.2% [100 µM] | 78.8% [100 µM]

Compound | growth (T-47D breast) | growth (BT-549 breast) | growth (MDA-MB-435 melanoma) | growth (SW-620 colon) | growth (MCF7 breast) | growth (HCT-116 colon) | growth (HCC-2998 colon) | growth (KM12 colon)
Cc1ccccc1CC(N)C(=O)O (stereo not given) | 103% | 106% | 108% | 121% | 104% | 106% | 117% | 119%
COc1cc(OC)c(NC(=O)C(Sc2nc(C)cc(C)c2C#N)c2ccccc2)cc1Cl (stereo not given) | 95.9% | 81.7% | 105% | 107% | 95.5% | 86.7% | 111% | 96.4%
COC1CC(OC(=O)c2ccc([N+](=O)[O-])cc2)C(COC(=O)c2ccc([N+](=O)[O-])cc2)O1 (stereo not given) | 104% | 116% | 97.7% | 99.7% | 91.5% | 105% | 112% | 109%
O=C1CSc2ccccc2N1 | 107% | 117% | 108% | 99.2% | 98.5% | 111% | 99.6% | 109%
COc1cc2c(c(OC)c1OC)-c1ccc(SC)c(=O)cc1[C@@H](NC1OC(CO)C(O)C(O)C1O)CC2 (stereo not given in full) | 52.5% | 14.9% | -39.6% (active) | 18.8% | 13.9% | 9.89% (active) | -4.3% (active) | -3.89% (active)
COC(c1ccc2c(c1)OCO2)C(C)Br (stereo not given) | 71.8% | 104% | 90% | 94.9% | 110% | 88.5% | 105% | 93.5%
CC(=O)N(C(C)=O)c1ccc(C)cc1 | 102% | 101% | 111% | 102% | 87.6% | 117% | 98.2% | 103%
CC(C)OCC(CCl)OC(=O)Nc1ccccc1 (stereo not given) | 100% | 110% | 107% | 112% | 96.9% | 108% | 95.6% | 96.6%
C/C(O)=C(/C=N\C(=S)Nc1ccc(S(=O)(=O)Nc2nccs2)cc1)C(=O)Nc1ccccc1C | 90.2% | 99.2% | 109% | 95.6% | 101% | 94.7% | 109% | 96.8%
CC(=O)c1cccc(O)c1 | 103% | 113% | 107% | 101% | 94.3% | 99.9% | 110% | 103%
O=S(=O)(c1ccc(NC(=S)NCc2cccnc2)cc1)N1CCCCC1 | 32.9% | 73.4% | 36.2% | 32.7% | 54.7% | 26.2% | 71.6% | 51.7%
O=C1NC(=O)C(c2ccccc2)O1 (stereo not given) | 83.8% | 99.6% | 104% | 111% | 105% | 98.1% | 105% | 112%
CCCC(=O)CC(=O)c1ccccc1 | 96.1% | 101% | 110% | 105% | 97.2% | 94.8% | 99.1% | 102%
CC(C)c1ccccc1NC(=O)N1CCC(C(C)C)CC1 | 111% | 103% | 91.9% | 107% | 97.5% | 108% | 109% | 113%
OCC1OC(n2ccc3c2ncn2ncnc32)C(O)C1O (stereo not given) | 10.9% | 23.3% | 62.1% | 26.2% | 9.97% (active) | 20.5% | 29.1% | 27.6%
Nc1ccc2c(c1)Cc1cc(N)c(N)cc1-2 | 84.4% | 104% | 104% | 100% | 73.3% | 95.8% | 110% | 94.3%
Oc1cc2ccccc2c(-c2c(O)c(O)cc3ccccc23)c1O | 25.7% | 5.13% (active) | 10.5% | 49.4% | 12.3% | 29% | 38.6% | 52.5%

Reference: PubChem BioAssay (NCI)
